# Results filed as inconclusive are left out. A call without a number means that no potency is given here. Active and inactive are the calls of the source. The call rests on the fitted dose curve; in most records, active means well fitted inhibition curve with a large enough effect; inconclusive means small, poorly fitted or top-dose-only effect; inactive means no such curve, though single readings can be large or run the other way.
# Assay: BET inhibitor-based combinations targeting novel dependencies in MECOM-rearranged (r) AML: MV-4-11 cell line (AID 2202233); further: nearly all actives have a fitted effect of over 45% in size
# Details: MV-4-11 AML viability, CellTiter-Glo luminescence, 48 h; series mostly up to 46 µM
# Source text: Ecotropic viral insertion site 1 (EVI1) is located on chromosome 3q26.2 as part of the MECOM (MDS and EVI1 complex) locus. Under normal hematopoiesis, EVI1 is a regulator of hematopoietic stem cell maintenance and self-renewal and EVI1 levels decrease as the cells differentiate. In approximately 5-10% of de novo acute myeloid leukemia (AML) EVI1 is aberrantly expressed, including Chromosomal inv(3)(q21;q26.2) or t(3;3)(q21;q26.2) alterations (MECOM-r) that account for about 50% of AML with EVI1 overexpression 31. AMLs with high levels of EVI1 have a poor prognosis and an overall survival time averaging between 10-14 months. EVI1 overexpression confers resistance in leukemia cells, highlighting the need to develop new targeted therapies for EVI1 overexpressing AMLs. Here, we performed an unbiased chemical drug screening by evaluating the single agent activity of a collection of 2,480 oncology-focused, approved and investigational drugs (NCATS Mechanism Interrogation Plates, MIPE v5.0) against a panel of seven AML cell lines. These included four MECOM-r cell-lines (AML-191, AML-194, UCSD-AML1 and HNT-34) and three non-MECOM-r AMLs (MV4-11, OCI-AML3 and SET-2). Exploiting the mechanistic redundancy built in the library, we identified target-level sensitivities in MECOM-r AML cells and relative activity as compared to other AML subtypes.
# A collection of 2480 mechanistically annotated dugs (MIPE v5.0) was used to screen four 3q26.2 rearranged AML cell lines and three non-3q26.2 rearranged AML cell lines. This library purposely exploits redundancy by including multiple inhibitors of key onco-targets, while simultaneously encompassing mechanistic diversity, targeting more than 800 distinct mechanisms of action. Briefly, cells were seeded in 5 uL of growth media using a Multidrop Combi dispenser into 1536 well white polystyrene tissue culture treated plates (Corning) at a density of 500cells/well. For each cell-line, for each of the 2480 drugs in MIPE v5.0 library, an 11-point dose curve was generated via a 1536 pin-tool. Plates were incubated for 48 hr at standard incubator conditions, covered by a stainless steel gasketed lid to prevent evaporation. Cell viability was determined by luminescence based, Cell Titer Glo assay (Promega). In detail, 3 uL of Cell Titer Glo were added to each well and plates were incubated at room temperature for 15 min with a stainless-steel lid in place. Luminescence readings were taken using a Viewlux (PerkinElmer) with a 2 s exposure time per plate. Compound dose-response curves were normalized to DMSO and empty well controls on each plate. Quantitative drug activity data from dose-response curves was determined utilizing area Under the Curve (AUC) and Z-transformed AUC (Z-AUC, a mean-centering transformation applied to each individual cell-line screened).
# Potency means the concentration at half of the fitted maximal effect.
row,SMILES,Potency
1,COc1cc2cc(c1Cl)N(C)C(=O)C[C@H](OC(=O)C(C)C)[C@]1(C)O[C@@H]1[C@H](C)[C@@H]1C[C@@](O)(NC(=O)O1)[C@H](OC)/C=C/C=C(\C)C2,inactive
2,CN(C)CCN(C)CCc1ccc(Cl)c(Cl)c1,inactive
3,CCC1(c2ccc(N)cc2)CCC(=O)NC1=O (stereo not given),inactive
4,O=C(Oc1ccc([N+](=O)[O-])cc1)N1CCC(C(O)(c2ccc3c(c2)OCO3)c2ccc3c(c2)OCO3)CC1,inactive
5,CC1(C)CC(O)CC(C)(C)N1O,inactive
6,COc1ccc(C(=O)c2c(C)n(CCN3CCOCC3)c3ccccc23)cc1,2630 nM (active)
7,CCCCCC[C@H]1C(=O)O[C@H](C)[C@H](NC(=O)c2cccc(NC=O)c2O)C(=O)O[C@@H](C)[C@@H]1OC(=O)CC(C)C,1320 nM (active)
8,Cc1sc2c(c1C)C(c1ccc(Cl)cc1)=NC(CC(=O)Nc1ccc(O)cc1)c1nnc(C)n1-2 (stereo not given),296 nM (active)
9,O=c1[nH]c2ccc(Cl)cc2c(N[C@@H]2CN3CCC2CC3)c1-c1nc2ccccc2[nH]1,74.2 nM (active)
10,C[C@]12CC[C@H]3[C@@H](CCC4=CC(=O)CC[C@@]43C)[C@H]1CC[C@H]2OC(=O)CCC1CCCC1,inactive
11,CCCCCCC(C)(C)c1cc(O)c2c(c1)OC(C)(C)C1CC=C(CO)C[C@H]21 (stereo not given in full),29500 nM (active)
12,N=c1c2c(-c3ccccc3)c(-c3ccccc3)n(Cc3ccccc3)c2ncn1C1CCC(O)CC1 (stereo not given),742 nM (active)
13,C#C[C@]1(O)C=C[C@H]2[C@@H]3CCC4=CC(=O)CC[C@@H]4[C@H]3CC[C@@]21CC,18600 nM (active)
14,CN1[C@H]2CC(O)C[C@H]1[C@H]1O[C@H]12 (stereo not given in full),inactive
15,O=S(=O)(CC1CS1)c1ccc(Oc2ccccc2)cc1 (stereo not given),11800 nM (active)
16,CC(C)(C)c1cc(C=C(C#N)C#N)cc(Br)c1O,18600 nM (active)
17,O=C(N[C@H]1CN2CCC1CC2)c1ccc(Cl)cc1,inactive
18,CCOc1ccccc1-n1c(C(C)N2CCN(C(=O)COc3ccc(Cl)cc3)CC2)nc2ccccc2c1=O (stereo not given),3320 nM (active)
19,CCOP(=O)(OCC)C(C)NC(=O)N(CCCl)N=O (stereo not given),inactive
20,CC(C)c1cccc(C(C)C)c1O,inactive

row,SMILES,Potency
1,C/C=C(\C)C(=O)N[C@@H](c1ccccc1)[C@@H](O)C(=O)O[C@H]1C[C@@]2(O)[C@@H](OC(=O)c3ccccc3)[C@@H]3[C@]4(OC(C)=O)CO[C@@H]4C[C@H](O)[C@@]3(C)C(=O)[C@H](OC(C)=O)C(=C1C)C2(C)C,26.3 nM (active)
2,COC12C(COC(N)=O)C3=C(C(=O)C(C)=C(N)C3=O)N1CC1C2N1C (stereo not given),inactive
3,COCC1(CO)C(=O)C2CCN1CC2 (stereo not given),10500 nM (active)
4,C/C(=C\c1csc(C)n1)[C@@H]1C[C@@H]2O[C@]2(C)CCC[C@H](C)[C@H](O)[C@@H](C)C(=O)C(C)(C)[C@@H](O)CC(=O)O1,9.3 nM (active)
5,CCN(CC)C(=O)c1ccc(C2=CC3(CCNCC3)Oc3cccc(O)c32)cc1,inactive
6,CC(C)CC(N(C)C)C1(c2ccc(Cl)cc2)CCC1 (stereo not given),inactive
7,O=P1(NCCCl)OCCCN1CCCl (stereo not given),inactive
8,Cc1cc(SCc2sc(-c3ccc(C(F)(F)F)c(F)c3)nc2C)ccc1OCC(=O)O,18600 nM (active)
9,C/C(O)=C(\C#N)C(=O)Nc1cc(Br)ccc1Br,inactive
10,C[C@]12CC[C@H](O)CC1=CC[C@@H]1[C@@H]2CC[C@]2(C)C(=O)CC[C@@H]12,inactive
11,CN(C)[C@@H]1C(=O)C(C(N)=O)=C(O)[C@@]2(O)C(=O)C3=C(O)c4c(O)cccc4[C@@](C)(O)[C@H]3[C@H](O)[C@@H]12,inactive
12,C[C@@H]1CN(Cc2ccc(F)cc2)CCN1C(=O)COc1ccc(Cl)cc1NC(N)=O,14800 nM (active)
13,CN1C(=O)CCS(=O)(=O)C1c1ccc(Cl)cc1 (stereo not given),inactive
14,CO/C1=C/C(C)=C\[C@@H](C)[C@@H](O)[C@@H](C)C/C(C)=C\C=C/[C@H](OC)[C@@H]([C@@H](C)[C@@H](O)[C@H](C)[C@@]2(O)C[C@@H](O)[C@H](C)[C@@H](C(C)C)O2)OC1=O,98.6 nM (active)
15,Cc1sc2c(c1C)C(c1ccc(Cl)cc1)=N[C@@H](CC(=O)OC(C)(C)C)c1nnc(C)n1-2,209 nM (active)
16,CN1C(=O)COc2c(C(=O)NC3CN4CCC3CC4)cc(Cl)cc21 (stereo not given),inactive
17,C=C[C@H]1CN2CCC1C[C@@H]2[C@@H](O)c1ccnc2ccccc12 (stereo not given in full),5900 nM (active)
18,CC[C@@]1(O)C(=O)OCc2c1cc1n(c2=O)Cc2cc3ccccc3nc2-1,7.4 nM (active)
19,N#CC(O[C@@H]1O[C@H](CO[C@@H]2O[C@H](CO)[C@@H](O)[C@H](O)[C@H]2O)[C@@H](O)[C@H](O)[C@H]1O)c1ccccc1 (stereo not given in full),inactive
20,CN(C)NC(=O)CCC(=O)O,inactive

# From PubChem BioAssay (NCATS)
